Data: PubChem BioAssay (NCI)
About 79,000 compounds went through this panel and 15% of them were active in at least one assay; those are over-represented in the sample as a whole. Cut-off read from the data, not from the text of the source: active = growth inhibition above about 70%; inactive = the rest. *1 amine or outer side, *2 acyl side, *3 side chain or, on linkers, in order; H or OH if unused. Where a SMILES comes first, the peptide text is derived from it. [ ]: non-standard residue; d: D form. X12 = NC(N)=NCC(O)CC(N[*:1])C(=O)[*:2]; Orn = NCCC[CH](N)C(=O)O

Legend:
[1] = NCI Yeast Anticancer Drug Screen. Data for the rad50 strain (AID 155);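 note: 0% = growth of vehicle-only cultures of the same strain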; settings: S. cerevisiae rad50 strain growth inhibition; at 50.0 µM; stronger effect = higher value
In short: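 Yeast carrying a defined DNA repair defect were exposed to test compounds, and growth was compared with vehicle-treated controls to give percent inhibition.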

[2] = NCI Yeast Anticancer Drug Screen. Data for the mec2-1 strain (AID 157); settings: S. cerevisiae mec2-1 strain, at 50.0 µM, stronger effect = higher value
In short: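 Using mec2-1 yeast: add compound, measure growth, express inhibition versus vehicle-treated cultures.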

[3] = NCI Yeast Anticancer Drug Screen. Data for the sgs1 mgt1 strain (AID 161);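 note: 0% = growth of cultures given vehicle only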; settings: S. cerevisiae sgs1 mgt1 strain, at 50.0 µM, stronger effect = higher value
In short: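 Growth of a repair-deficient yeast mutant was monitored after compound treatment and expressed as inhibition relative to vehicle-treated cultures.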

[4] = NCI Yeast Anticancer Drug Screen. Data for the cln2 rad14 strain (AID 165);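 note: 0% = growth equal to vehicle treated cultures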; settings: S. cerevisiae cln2 rad14 strain, at 50.0 µM, stronger effect = higher value
In short: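 Yeast strain cln2 rad14, bearing defects in cell cycle control and DNA repair, serves as the test system; values reflect growth inhibition compared with vehicle.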

[5] = NCI Yeast Anticancer Drug Screen. Data for the bub3 strain (AID 167); settings: S. cerevisiae bub3 mutant strain, at 50.0 µM, stronger effect = higher value
In short: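 Compounds were applied to a genetically altered yeast strain carrying a cell-cycle control defect. Growth inhibition was scored against vehicle-treated controls.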

[6] = NCI Yeast Anticancer Drug Screen. Data for the mlh1 rad18 strain (AID 175); settings: S. cerevisiae mlh1 rad18 strain growth inhibition; at 50.0 µM; stronger effect = higher value
In short: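 Steps: expose repair-defective yeast to compound; measure growth; express inhibition against vehicle-treated controls.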

Measured: growth inhibition

ClSC(c1ccccc1)(c1ccccc1)c1ccccc1
inactive: [1] 20.2% | [2] 8.9% | [3] 57.6% | [4] 10.6% | [5] -30.9% | [6] 33.4%

CCCCCCCC(=O)N1CCCC(C)C1 (stereo not given)
inactive: [1] -7.8% | [2] -25.8% | [3] 9.3% | [4] -5.75% | [5] -35.3% | [6] -3.9%

C/C(CC(=O)Nc1cc(C)ccc1C)=N/N=C(N)N
inactive: [1] -24.6% | [2] -28.3% | [3] -11.5% | [4] 17.8% | [5] -22.9% | [6] -8.55%

CCOC(=O)C1=C(NC(C)(C)C)OCC1=O
inactive: [1] -10.7% | [2] -17.9% | [3] -2.2% | [4] 3.1% | [5] -16.6% | [6] 16.1%

CC(=O)O[C@@H]1C[C@H](C)CC(C)(C)C1
inactive: [1] 3.35% | [2] 5.75% | [3] -10.6% | [4] -3.7% | [5] 0.4% | [6] -3.1%

NC(=Nc1ccc([N+](=O)[O-])cc1)c1ccccc1
inactive: [1] 6.95% | [2] 1.6% | [3] -4.05% | [4] -11.9% | [5] 8.3% | [6] 9.65%

CC(=O)OCC(=O)C1(O)C(C)CC2C3CCC4CC(=O)CCC4(C)C3=CCC21C (stereo not given)
inactive: [1] 43.1% | [2] -16.6% | [3] 0.65% | [4] -2.95% | [5] 26.1% | [6] 23.8%

O=c1c2c(nc3n1CCC3)OC(c1ccccc1)C2 (stereo not given)
inactive: [1] 0.4% | [2] 4.3% | [3] -5.9% | [4] -44.8% | [5] -2.95% | [6] 12.6%

c1ccc2oc(C34OC5CC(CC(C5)O3)O4)nc2c1
inactive: [1] 24.8% | [2] 13.2% | [3] 21.9% | [4] 11.1% | [5] 0.5% | [6] 10%

NC(=O)CCCCCCCC(=O)O
inactive: [1] -0.9% | [2] -5.7% | [3] -13.4% | [4] 1.45% | [5] -10.6% | [6] -22.9%

CCOC(=O)C1=C(C)N(NC(N)=O)C(C)(O)C12CCOC2=O (stereo not given)
inactive: [1] 32% | [2] 0% | [3] -10.8% | [4] 13.1% | [5] 3.2% | [6] 39%

COc1ccc(C(C)(C)c2ccccc2)cc1
inactive: [1] -20.1% | [2] -45.1% | [3] -13.4% | [4] -19.9% | [5] -24.6% | [6] -18.6%

Nc1ccccc1N=Cc1c(O)c2ccccc2oc1=O
inactive: [1] -8.55% | [2] -11% | [3] 2.7% | [4] 4.05% | [5] 4.25% | [6] 8.2%

CC(=O)CC(=O)NC1CCCC1
inactive: [1] -25.8% | [2] -38.6% | [3] -33% | [4] -3.5% | [5] -50% | [6] -13.9%

CSc1nc(NC2OCC(OC(C)=O)C(OC(C)=O)C2OC(C)=O)c2c(n1)OCC2=O (stereo not given)
inactive: [1] -17% | [2] -21.6% | [3] -21.6% | [4] 6.1% | [5] 13.4% | [6] -10.5%

CC(/C=N/N(C)C)=N\N(C)C
inactive: [1] -3.75% | [2] 5.3% | [3] -5.65% | [4] -60.4% | [5] 32.2% | [6] -21.4%

CC(=O)OC1CCC2=C3CCC4(C)C(=O)CCC4C3C(O)C2(C)C1 (stereo not given)
inactive: [1] 0.05% | [2] -2% | [3] -5.3% | [4] -5.2% | [5] -14.3% | [6] -9.5%

O=C(COc1ccc(Cl)cc1)NC(CO)(CO)CO
inactive: [1] 22.1% | [2] 16.3% | [3] 18.9% | [4] 43% | [5] 17.1% | [6] 10.8%

C=C(Cl)C(=C)CCC(Cl)C(C)C (stereo not given)
inactive: [1] -6.15% | [2] -9.4% | [3] 1.6% | [4] 20.6% | [5] 0.25% | [6] 0.55%

CCc1c(C)nc2[nH]ncn2c1=O
inactive: [1] 10.8% | [2] -2.1% | [3] 11.1% | [4] -2.25% | [5] 7.25% | [6] 6.7%

CCOC(=O)/C(C)=C/CC1=C(O)c2ccccc2C(=O)C1=O
inactive: [1] 7.3% | [2] 23.7% | [3] 14.1% | [4] 16.2% | [5] 1.95% | [6] 16.8%

N#CC(NCc1ccccc1)C(O)c1ccccc1 (stereo not given)
inactive: [1] 17.8% | [2] 11% | [3] 2.25% | [4] 16.8% | [5] 9.25% | [6] 11.9%

Cc1cccnc1N
inactive: [1] -9.4% | [2] -31.6% | [3] 5.3% | [4] -11.6% | [5] -1.15% | [6] 14.7%

CC(=O)Nc1cc(F)c2c(c1F)Cc1cc(F)ccc1-2
inactive: [1] 15.1% | [2] 21.9% | [3] 11.7% | [4] -63.4% | [5] 5.15% | [6] 7.95%

CC1COCOC1c1ccc2c(c1)OCO2 (stereo not given)
inactive: [1] 17.6% | [2] 4% | [3] 6% | [4] 9.45% | [5] -9.45% | [6] -15.8%

CC(O)C(NC(=O)C(CCCN)NC(=O)C(CC(O)CN=C(N)N)NC(=O)C(N)CCCN=C(N)N)C(=O)NC(CCCN)C(=O)NC(CC(O)CN=C(N)N)C(=O)NC(Cc1ccc(O)cc1)C(=O)O (stereo not given) (H-R[X12][Orn]T[Orn][X12]Y-OH; configuration not given here)
inactive: [1] -0.15% | [2] -19.4% | [3] -4.1% | [4] 15.1% | [5] -15.2% | [6] 2.45%

N#CCCN(c1ccc(C=O)cc1)S(=O)(=O)c1ccccc1
inactive: [1] -0.1% | [2] -13% | [3] -1.75% | [4] 5.75% | [5] -13.4% | [6] -15.7%

Cc1cc[c]([Sb]2([c]3ccc(C)cc3)([c]3ccc(C)cc3)[NH]c3cc(C(c4ccccc4)(c4ccccc4)c4ccccc4)cc(C(C)(C)C)c3[O]2)cc1
inactive: [1] -1.65% | [2] 14.3% | [3] 5.15% | [4] -23.6% | [5] -1.25% | [6] 11.1%

COCC/C=C\CN(C(C)C)C(C)C
inactive: [1] -9.5% | [2] -13.3% | [3] -0.4% | [4] 5.45% | [5] 3.5% | [6] 1.05%

CCOP(=O)(OCC)C1OCC(O)C(C2OC(P(=O)(OCC)OCC)OCC2O)O1 (stereo not given)
inactive: [1] 7.95% | [2] 4.4% | [3] 2.45% | [4] 0.85% | [5] -1.55% | [6] 7.25%

COc1ccc(C(=O)C(C)(CCC#N)CCC#N)cc1
inactive: [1] -10.3% | [2] -6.3% | [3] 3.25% | [4] -44.6% | [5] 14.3% | [6] 2.3%

Nc1nc(Cc2ccccc2)nc2[nH]ncc12
inactive: [1] 3.85% | [2] 6.3% | [3] 3.2% | [4] -18.5% | [5] -8.9% | [6] -1.6%

CCCCCC/C(CC(=O)CCC(=O)NCCc1ccccc1)=N\Nc1ccc([N+](=O)[O-])cc1[N+](=O)[O-]
inactive: [1] -0.2% | [2] 14.9% | [3] -35.5% | [4] 34.2% | [5] 11.9% | [6] -1.7%

CC(C)Cc1cccc(C(C)C)c1NC(=O)CCC(=O)N/N=C1\C(=N/NC(=O)CCC(=O)Nc2c(C(C)C)cccc2C(C)C)C(c2ccc3c(c2)OCO3)Oc2ccccc21 (stereo not given)
inactive: [1] 5.2% | [2] -21.6% | [3] -5% | [4] -2.7% | [5] 6.75% | [6] 11.2%

CC1=C(C(=O)NCc2ccccc2)C(c2ccccc2C)C(C(=O)NCc2ccccc2)=C(C)N1
inactive: [1] 52.1% | [2] 26% | [3] 31.6% | [4] -10.9% | [5] 36% | [6] 25.4%

Oc1ccc2ccccc2c1C=Nc1ccc(SSc2ccc(N=Cc3c(O)ccc4ccccc34)cc2)cc1
inactive: [1] -6.6% | [2] -10.1% | [3] -19.6% | [4] -59.5% | [5] 0.9% | [6] -3.1%

COC(=O)c1cc(C)c(C)c2c1NC(=O)CNC2=O
inactive: [1] -4.1% | [2] -4.2% | [3] 3.95% | [4] 19.8% | [5] -3.7% | [6] 7.95%

CCSc1ccc(N=[N+]([O-])c2ccc(SCC)c(Cl)c2)cc1Cl
inactive: [1] -5.6% | [2] 10.8% | [3] 1.65% | [4] -17.1% | [5] -4.6% | [6] 9.3%

CCOC(=O)C(=C/C=C/NCCc1c[nH]c2ccccc12)C(=O)OCC
inactive: [1] -23.1% | [2] -44.5% | [3] -20.8% | [4] -10.2% | [5] -15.2% | [6] -26.2%

CCN(CC)CCCC#N
inactive: [1] -5.25% | [2] 4.7% | [3] -8.8% | [4] -13% | [5] -2.6% | [6] -2.85%
